Screens as filed in PubChem BioAssay.
IL-1B inflam inh – qHTS for Inhibitors of Inflammasome Signaling: IL-1-beta AlphaLISA Primary Screen | THP-1 LPS/ATP IL-1B secretion, AlphaLISA, 16 h; stronger effect = lower value | activity change, % at 57.5 µM | 360,000 tested, 4.7% active | AID 743279, 2014; in the data active = activity change below about -50%; inconclusive = mostly about -30% to -49%
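THP-1 cells pretreated 1 hr with compounds (up to 57.5 uM final), then stimulated with LPS (250 ng/mL final) plus ATP (1.25 mM final); secreted IL-1B measured by AlphaLISA after 16 hr, decreased signal indicating inhibition.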
HT1080 IDH1KD tx – qHTS for induction of synthetic lethality in tumor cells producing 2HG: qHTS for the HT-1080-IDH1KD cell line; HT-1080 IDH1 knockdown viability, ATP luminescence, 48 h; Potency, µM (top dose mostly 46.1 µM), hits mostly cytotoxic; 360,000 tested, 2% active
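% activity derives from luminescence (CellTiter-Glo), normalised to DMSO and no-cell wells. HT-1080-IDH1KD cells, 750/well, had 48 h compound exposure at 37 °C.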
TDP1 cell CPT – qHTS for Inhibitors of human tyrosyl-DNA phosphodiesterase 1 (TDP1): qHTS in cells in presence of CPT; chicken DT40 Tdp1-/-;hTDP1 cells + 20 nM CPT, ATP luminescence, 48 h; Potency, µM (series often up to 46.2 µM), actives largely listed as inhibitors; 420,000 tested, 12% active; AID 686979, 2013; also: nearly all actives have a fitted effect of over 55% in size
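Cell growth measured by CellTiter-Glo luminescence after a minimum 48 h, 37 C compound exposure with 20 nM CPT in Tdp1-knockout DT40 cells stably expressing hTDP1, seeded 400/well; qHTS titration format.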
TDP1 cell noCPT – qHTS for Inhibitors of human tyrosyl-DNA phosphodiesterase 1 (TDP1): qHTS in cells in absence of CPT; 420,000 tested, 15% active; DT40 Tdp1-/- hTDP1 cells, no CPT, ATP luminescence, 48 h; Potency, µM (doses to about 46.2 µM), usual class: inhibitors; also: nearly all actives have a fitted effect of over 55% in size
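Chicken DT40 Tdp1-/- cells complemented with human TDP1, screened without camptothecin (DMSO vehicle only), 400 cells/well. Compounds pin-transferred, cells incubated at 37 °C for at least 48 hr. Growth read as ATP-dependent luminescence (CellTiter-Glo, 30 min at RT).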
HT1080NT lethal – qHTS for induction of synthetic lethality in tumor cells producing 2HG: qHTS for the HT-1080-NT fibrosarcoma cell line; HT-1080-NT fibrosarcoma viability, CellTiter-Glo ATP luminescence, 48 h; Potency, µM (highest dose often 46.1 µM), actives largely listed as cytotoxic; 360,000 tested, 1.6% active;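 also: NT is the 2HG producing partner of a matched IDH1 knockdown line; nearly all actives have a fitted effect of over 55% in size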
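Toxicity toward the 2HG-producing NT line was scored as %Activity, normalised to DMSO and no-cell wells, from CellTiter-Glo luminescence after 48 hours' treatment.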
Large screens that a line does not name were inactive. Rows were chosen to be rich in hits. Some 19% of all compounds tested hit in one or more screens of this group. Unless noted, calls follow the shape of the dose curve; as a rule, active = well fitted curve in the direction sought with a large enough effect; inconclusive = small, poorly fitted or top-dose-only effect, or another doubt; inactive = no such curve, though single readings can be large; an effect the other way counts as inactive or inconclusive.

CS(=O)(=O)c1ccc2nc(NC(=O)c3ccc(N4C(=O)CCC4=O)cc3)sc2c1	TDP1 cell CPT inconclusive
CCc1[nH]nc(C(=O)N2CCCC(C(=O)c3cccc(OC(C)C)c3)C2)c1C (stereo not drawn)	IL-1B inflam inh inconclusive, TDP1 cell CPT inconclusive, TDP1 cell noCPT 16.4µM
Cc1ccc(S(=O)(=O)N2CCOCC2)cc1C(=O)NCCCN1CCCC1=O	none
CCOc1ncccc1C(=O)OCC(=O)Nc1cccc(S(N)(=O)=O)c1	none
Cc1nn(-c2ccccc2)c(Cl)c1/C=N/NC(=O)OC(C)(C)C	TDP1 cell CPT inconclusive, TDP1 cell noCPT 16.4µM
O=C(Nc1nnc(-c2ccco2)o1)c1ccc2ccccc2c1	TDP1 cell CPT inconclusive, TDP1 cell noCPT 21µM
COc1cc(C(=O)N2C[C@@H]3CCC[C@H]2C3)ccc1OC1CCN(C(C)=O)CC1	none
CC(=O)Nc1cc2ccccc2oc1=O	none
Cc1cccc(COC[C@H](Cc2ccccc2)N2CCN(C(=O)c3ccc(C(F)(F)F)cc3)CCC2=O)c1	IL-1B inflam inh -67, HT1080 IDH1KD tx inconclusive, TDP1 cell CPT inconclusive, TDP1 cell noCPT 18µM, HT1080NT lethal inconclusive
COc1cccc(CC(=S)N2CCOCC2)c1	none
O=S(=O)(Nc1cnc2ccccc2c1)N1CCCCCC1	TDP1 cell CPT 20.6µM, TDP1 cell noCPT 13µM
CN(C)CCCNC(=O)C[C@H]1C[C@H](C(=O)N2CCCCC2)[C@@]2(C)c3[nH]c4ccc(Cl)cc4c3CCN2C1=O	TDP1 cell CPT inconclusive, TDP1 cell noCPT inconclusive
COC(=O)[C@H](C)NC(=O)N1CCC(Cc2ccccc2)CC1	none
COc1cc(CN(C)CC(=O)c2[nH]c(C)c(C(C)=O)c2C)ccc1OC(F)F	TDP1 cell CPT 8.2µM, TDP1 cell noCPT 3.7µM
COc1ccc(CCNC(=O)CSc2nnc(NC(C)=O)s2)cc1OC	none
Cc1ccc(NC(=O)Cc2nc(CSc3nnc(-c4ccc5c(c4)OCO5)o3)cs2)cc1	none
CCC(=O)N1CCc2cc(Br)cc(S(=O)(=O)NCc3cccc(OC)c3)c21	none (no result: IL-1B inflam inh, HT1080 IDH1KD tx, HT1080NT lethal)
CN(C)CCCN(C(=O)COc1ccc(Cl)cc1)c1nc2cc3c(cc2s1)OCO3	IL-1B inflam inh -100, HT1080 IDH1KD tx inconclusive, TDP1 cell CPT 8.2µM, TDP1 cell noCPT 13µM, HT1080NT lethal inconclusive
CCOc1cc2[nH]c(=O)n(CCCN3CCN(c4ccc(OC)cc4)CC3)c(=O)c2cc1OCC	TDP1 cell CPT inconclusive, TDP1 cell noCPT inconclusive
CC(Cc1cccs1)NC(=O)Nc1ccc([N+](=O)[O-])cc1 (stereo not drawn)	TDP1 cell CPT inconclusive, TDP1 cell noCPT 16µM
O=C(Nc1cccc(-c2csc(-c3ccccc3)n2)c1)c1cccs1	IL-1B inflam inh -63, TDP1 cell CPT 18µM, TDP1 cell noCPT 16µM, HT1080NT lethal inconclusive
O=C(NCC1CC1)c1ccccc1Cl	none
Cc1cc(C)c(S(=O)(=O)n2cnc(C)c2)c(C)c1	none (no result: IL-1B inflam inh, HT1080 IDH1KD tx, HT1080NT lethal)
OCc1cnc(SCc2cccc(F)c2)n1Cc1ccc(F)cc1	TDP1 cell CPT 21µM, TDP1 cell noCPT inconclusive (no result: IL-1B inflam inh, HT1080 IDH1KD tx, HT1080NT lethal)
COc1ccc2nc(SCC(=O)Nc3ccc(S(=O)(=O)N4CCCC4)cc3)c(C#N)cc2c1	HT1080 IDH1KD tx inconclusive, TDP1 cell CPT 9.2µM, TDP1 cell noCPT inconclusive
COc1ccccc1N1CCN(C(=O)c2cc3c(=O)n(C)c4ccccc4c3n2C)CC1	TDP1 cell CPT 23µM, TDP1 cell noCPT 23µM
Cc1cc(C(=O)OCC(=O)NCc2ccco2)c(C)n1-c1ccc(F)cc1	HT1080 IDH1KD tx inconclusive, TDP1 cell CPT 0.651µM, TDP1 cell noCPT 0.82µM, HT1080NT lethal inconclusive
COc1ccc(-n2nnnc2SCC(=O)Nc2nc3c(s2)CCCC3)cc1	HT1080 IDH1KD tx 18µM, TDP1 cell CPT inconclusive, TDP1 cell noCPT inconclusive
